Among the data in ChEMBL document CHEMBL3988442, “University of Dundee, Small-Polar-MMV Screening Library” (2021) are Percent Effect values, retold here.

For some of these results: Potency and affinity values are given separately.

What all share (design): scale not given: direction of the effect not stated beside the values
The target of assay [1] is Protein translocase subunit SecA (Escherichia coli (strain K12)) (UniProt P10408). Kind of assay: Assay to Identify E. coli SecA ATPase Inhibitors. The class given is functional. The conditions noted are these: 30 µM.
Protein translocase subunit SecA (Escherichia coli (strain K12)), sequence (P10408 whole entry): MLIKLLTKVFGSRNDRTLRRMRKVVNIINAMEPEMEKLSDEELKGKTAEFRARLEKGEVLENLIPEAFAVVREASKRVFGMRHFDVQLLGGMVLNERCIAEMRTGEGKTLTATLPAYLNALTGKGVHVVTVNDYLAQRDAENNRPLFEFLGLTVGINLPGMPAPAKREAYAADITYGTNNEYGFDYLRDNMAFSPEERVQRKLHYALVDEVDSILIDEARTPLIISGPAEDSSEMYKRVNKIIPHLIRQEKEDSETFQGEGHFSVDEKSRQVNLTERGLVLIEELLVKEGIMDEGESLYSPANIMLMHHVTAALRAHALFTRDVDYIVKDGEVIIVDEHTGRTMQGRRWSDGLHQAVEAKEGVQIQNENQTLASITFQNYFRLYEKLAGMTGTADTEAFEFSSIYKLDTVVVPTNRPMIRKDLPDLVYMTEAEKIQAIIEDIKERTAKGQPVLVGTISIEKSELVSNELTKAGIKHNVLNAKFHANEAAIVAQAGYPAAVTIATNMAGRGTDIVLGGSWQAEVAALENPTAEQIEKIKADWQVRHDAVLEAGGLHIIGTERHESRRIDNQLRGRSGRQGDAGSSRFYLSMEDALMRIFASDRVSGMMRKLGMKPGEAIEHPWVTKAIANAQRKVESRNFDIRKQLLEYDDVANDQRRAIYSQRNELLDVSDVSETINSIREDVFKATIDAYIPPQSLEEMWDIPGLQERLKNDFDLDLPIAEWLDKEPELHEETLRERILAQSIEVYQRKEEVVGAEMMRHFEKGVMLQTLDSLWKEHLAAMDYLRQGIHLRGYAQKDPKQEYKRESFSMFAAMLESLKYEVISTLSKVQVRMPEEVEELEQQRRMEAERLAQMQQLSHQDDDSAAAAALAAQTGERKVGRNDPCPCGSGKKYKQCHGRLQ
Assay [2] concerns the target T1, Ubiquitin-activating enzyme e1, putative (Leishmania donovani (strain BPK282A1)) (UniProt E9BSI1).
T1 sequence (whole entry): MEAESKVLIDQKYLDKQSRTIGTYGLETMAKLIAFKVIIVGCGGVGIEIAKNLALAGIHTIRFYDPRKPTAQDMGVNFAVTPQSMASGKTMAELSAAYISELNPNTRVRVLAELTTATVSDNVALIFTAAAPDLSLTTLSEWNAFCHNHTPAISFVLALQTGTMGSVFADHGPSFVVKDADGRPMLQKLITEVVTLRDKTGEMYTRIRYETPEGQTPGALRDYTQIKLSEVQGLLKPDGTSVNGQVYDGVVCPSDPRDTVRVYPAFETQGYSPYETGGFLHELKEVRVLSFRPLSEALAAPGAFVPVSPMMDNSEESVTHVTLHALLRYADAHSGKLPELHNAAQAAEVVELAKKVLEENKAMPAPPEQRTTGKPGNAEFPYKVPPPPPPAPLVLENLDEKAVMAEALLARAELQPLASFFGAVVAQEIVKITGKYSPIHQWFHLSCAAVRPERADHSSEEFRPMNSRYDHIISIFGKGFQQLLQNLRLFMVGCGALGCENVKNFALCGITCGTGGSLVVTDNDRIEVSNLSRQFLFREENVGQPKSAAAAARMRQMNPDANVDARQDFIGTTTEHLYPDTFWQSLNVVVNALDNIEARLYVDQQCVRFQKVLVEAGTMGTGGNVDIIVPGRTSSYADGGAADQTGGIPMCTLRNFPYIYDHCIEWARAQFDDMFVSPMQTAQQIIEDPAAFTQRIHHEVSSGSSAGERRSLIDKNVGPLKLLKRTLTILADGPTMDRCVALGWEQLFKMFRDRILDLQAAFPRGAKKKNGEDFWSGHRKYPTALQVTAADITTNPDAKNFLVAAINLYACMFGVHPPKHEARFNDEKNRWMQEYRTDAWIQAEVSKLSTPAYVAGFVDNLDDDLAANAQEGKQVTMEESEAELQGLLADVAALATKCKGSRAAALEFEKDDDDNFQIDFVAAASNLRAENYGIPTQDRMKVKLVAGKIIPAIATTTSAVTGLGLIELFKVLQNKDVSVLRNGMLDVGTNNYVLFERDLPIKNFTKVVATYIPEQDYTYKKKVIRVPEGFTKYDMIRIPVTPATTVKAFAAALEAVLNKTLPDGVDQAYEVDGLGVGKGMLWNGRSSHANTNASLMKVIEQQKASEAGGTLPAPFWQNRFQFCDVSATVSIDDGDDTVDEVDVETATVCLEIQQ
Briefly: Leishmania donovani Ubiquitin Activating Enzyme (LdE1). To be noted: 30 µM. The assay is classed as functional.

For assay [3], the target named is AMP-activated protein kinase, AMPK (Homo sapiens) (UniProt P54646+O43741+P54619+Q9UGJ0+Q9Y478+Q13131+Q9UGI9). Briefly: AMP-dependent Kinase enzyme assay. An in vitro enzyme assay that detects ADP turnover that is directly proportional to AMPK activity. This uses naive AMPK that is activated during the assay with MK-8722. The assay is classed as functional. To be noted: 30 µM.

The target in assay [4] is Sialic acid-binding Ig-like lectin 9 (Homo sapiens) (UniProt Q9Y336). Kind of assay: Hs-Siglec9 ALPHAscreen SOP 20170721. The conditions noted are these: 10 µM. For orientation: Alpha assays give light when donor and acceptor beads are brought close together.
Sialic acid-binding Ig-like lectin 9 (Homo sapiens), sequence (Q9Y336 whole entry): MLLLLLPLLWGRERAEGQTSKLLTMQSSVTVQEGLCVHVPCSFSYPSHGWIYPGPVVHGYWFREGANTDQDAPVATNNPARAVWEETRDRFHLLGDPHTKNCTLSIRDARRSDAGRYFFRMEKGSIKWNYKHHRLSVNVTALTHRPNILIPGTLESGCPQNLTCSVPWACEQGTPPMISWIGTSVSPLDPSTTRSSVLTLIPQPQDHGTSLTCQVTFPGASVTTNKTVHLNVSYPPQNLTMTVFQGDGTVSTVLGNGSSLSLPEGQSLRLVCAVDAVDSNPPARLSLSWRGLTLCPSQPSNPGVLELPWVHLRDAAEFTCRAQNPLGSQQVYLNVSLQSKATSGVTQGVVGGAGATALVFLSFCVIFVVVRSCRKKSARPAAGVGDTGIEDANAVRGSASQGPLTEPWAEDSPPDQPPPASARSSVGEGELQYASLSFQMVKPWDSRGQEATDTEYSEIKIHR
For a further assay, the system named is Trypanosoma cruzi. Briefly: Trypanosoma cruzi phosphomannomutase and mannose-1-phosphate guanylyltransferase assay. The class given is functional. To be noted: 10 µM.
For assay [5], the target named is T2, Arginase-2, mitochondrial (Homo sapiens) (UniProt P78540).
T2 sequence (whole entry): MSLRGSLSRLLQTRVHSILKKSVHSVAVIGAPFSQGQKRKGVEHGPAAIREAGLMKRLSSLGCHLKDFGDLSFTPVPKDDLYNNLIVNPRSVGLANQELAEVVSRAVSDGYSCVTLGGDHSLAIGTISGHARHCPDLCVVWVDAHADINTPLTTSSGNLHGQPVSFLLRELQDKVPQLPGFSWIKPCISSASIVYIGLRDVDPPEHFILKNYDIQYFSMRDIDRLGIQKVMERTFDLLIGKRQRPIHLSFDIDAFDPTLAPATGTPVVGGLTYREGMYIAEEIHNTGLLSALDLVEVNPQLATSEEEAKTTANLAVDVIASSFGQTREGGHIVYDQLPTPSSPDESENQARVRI
Briefly: in vitro enzyme assay to detect the production of urea directly proportional to the activity of Arginase II. Also: in the data most compounds retested in dose-response had high values. The class given is functional. To be noted: 33.3 µM.

The target of assay [6] is T3, Proteasome subunit beta (Trypanosoma cruzi) (UniProt O96673).
T3 sequence (whole entry): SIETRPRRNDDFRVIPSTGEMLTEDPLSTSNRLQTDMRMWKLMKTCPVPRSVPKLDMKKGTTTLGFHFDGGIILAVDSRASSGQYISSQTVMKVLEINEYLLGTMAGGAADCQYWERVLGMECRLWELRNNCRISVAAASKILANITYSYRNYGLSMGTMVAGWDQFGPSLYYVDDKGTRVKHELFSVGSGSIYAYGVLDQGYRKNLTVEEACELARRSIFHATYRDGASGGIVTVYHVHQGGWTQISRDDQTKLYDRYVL
Briefly: Trypanosoma cruzi proteasome chymotrypsin-like activity (TcProtChymo) assay. Also: in the data most compounds retested in dose-response had high values. The assay is classed as functional. The conditions noted are these: 9.37 µM.

A further assay is filed under the species Homo sapiens. Briefly: To identify inhibition of the IFN signalling (Jak-Stat) pathway via expression of an eGFP reporter gene under the control of an IFN-stimulated response element (ISRE) containing MxA promoter. To be noted: 30 µM. The assay is classed as functional.
Assay [7] concerns the target T4, Tyrosyl-tRNA synthetase, putative (Trypanosoma cruzi (strain CL Brener)) (UniProt Q4DSP6).
T4 sequence (whole entry): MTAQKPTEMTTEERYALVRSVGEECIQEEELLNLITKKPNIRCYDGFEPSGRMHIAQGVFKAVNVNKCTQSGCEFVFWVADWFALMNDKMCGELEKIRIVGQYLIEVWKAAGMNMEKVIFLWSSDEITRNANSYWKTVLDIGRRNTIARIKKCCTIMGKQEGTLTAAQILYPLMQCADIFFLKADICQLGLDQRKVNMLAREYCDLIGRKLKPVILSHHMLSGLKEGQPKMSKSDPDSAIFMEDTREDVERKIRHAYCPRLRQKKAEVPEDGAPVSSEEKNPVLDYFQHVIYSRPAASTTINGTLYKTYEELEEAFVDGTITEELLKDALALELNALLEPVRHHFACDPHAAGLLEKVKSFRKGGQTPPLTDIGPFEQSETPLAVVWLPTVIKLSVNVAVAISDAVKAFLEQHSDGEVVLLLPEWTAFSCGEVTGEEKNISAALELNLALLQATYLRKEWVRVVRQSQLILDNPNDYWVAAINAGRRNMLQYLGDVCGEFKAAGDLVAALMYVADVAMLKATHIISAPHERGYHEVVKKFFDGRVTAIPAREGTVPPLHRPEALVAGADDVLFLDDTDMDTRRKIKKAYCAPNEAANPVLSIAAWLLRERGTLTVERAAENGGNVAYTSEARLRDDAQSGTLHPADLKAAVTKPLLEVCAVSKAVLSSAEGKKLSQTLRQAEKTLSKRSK
Briefly: Trypanosoma cruzi tyrosyl tRNA synthetase (TcYRS) _High Tyrosine SOP. Also: in the data most compounds retested in dose-response had high values. The class given is functional. The conditions noted are these: 30 µM.

In assay [8] the target is T4, Tyrosyl-tRNA synthetase, putative (Trypanosoma cruzi (strain CL Brener)). Kind of assay: Trypanosoma cruzi tyrosyl tRNA synthetase (TcYRS) SOP. The class given is functional. To be noted: 30 µM.
For assay [9], the target named is Chromo domain-containing protein 1 (Saccharomyces cerevisiae (strain ATCC 204508 / S288c) (Baker's yeast)) (UniProt P32657). Briefly: ScCHD-1 Enzyme Inhibition Assay. Also: in the data most compounds retested in dose-response had high values. The assay is classed as functional. To be noted: 30 µM.
Chromo domain-containing protein 1 (Saccharomyces cerevisiae (strain ATCC 204508 / S288c) (Baker's yeast)), sequence (P32657 whole entry, the tested form may be a part): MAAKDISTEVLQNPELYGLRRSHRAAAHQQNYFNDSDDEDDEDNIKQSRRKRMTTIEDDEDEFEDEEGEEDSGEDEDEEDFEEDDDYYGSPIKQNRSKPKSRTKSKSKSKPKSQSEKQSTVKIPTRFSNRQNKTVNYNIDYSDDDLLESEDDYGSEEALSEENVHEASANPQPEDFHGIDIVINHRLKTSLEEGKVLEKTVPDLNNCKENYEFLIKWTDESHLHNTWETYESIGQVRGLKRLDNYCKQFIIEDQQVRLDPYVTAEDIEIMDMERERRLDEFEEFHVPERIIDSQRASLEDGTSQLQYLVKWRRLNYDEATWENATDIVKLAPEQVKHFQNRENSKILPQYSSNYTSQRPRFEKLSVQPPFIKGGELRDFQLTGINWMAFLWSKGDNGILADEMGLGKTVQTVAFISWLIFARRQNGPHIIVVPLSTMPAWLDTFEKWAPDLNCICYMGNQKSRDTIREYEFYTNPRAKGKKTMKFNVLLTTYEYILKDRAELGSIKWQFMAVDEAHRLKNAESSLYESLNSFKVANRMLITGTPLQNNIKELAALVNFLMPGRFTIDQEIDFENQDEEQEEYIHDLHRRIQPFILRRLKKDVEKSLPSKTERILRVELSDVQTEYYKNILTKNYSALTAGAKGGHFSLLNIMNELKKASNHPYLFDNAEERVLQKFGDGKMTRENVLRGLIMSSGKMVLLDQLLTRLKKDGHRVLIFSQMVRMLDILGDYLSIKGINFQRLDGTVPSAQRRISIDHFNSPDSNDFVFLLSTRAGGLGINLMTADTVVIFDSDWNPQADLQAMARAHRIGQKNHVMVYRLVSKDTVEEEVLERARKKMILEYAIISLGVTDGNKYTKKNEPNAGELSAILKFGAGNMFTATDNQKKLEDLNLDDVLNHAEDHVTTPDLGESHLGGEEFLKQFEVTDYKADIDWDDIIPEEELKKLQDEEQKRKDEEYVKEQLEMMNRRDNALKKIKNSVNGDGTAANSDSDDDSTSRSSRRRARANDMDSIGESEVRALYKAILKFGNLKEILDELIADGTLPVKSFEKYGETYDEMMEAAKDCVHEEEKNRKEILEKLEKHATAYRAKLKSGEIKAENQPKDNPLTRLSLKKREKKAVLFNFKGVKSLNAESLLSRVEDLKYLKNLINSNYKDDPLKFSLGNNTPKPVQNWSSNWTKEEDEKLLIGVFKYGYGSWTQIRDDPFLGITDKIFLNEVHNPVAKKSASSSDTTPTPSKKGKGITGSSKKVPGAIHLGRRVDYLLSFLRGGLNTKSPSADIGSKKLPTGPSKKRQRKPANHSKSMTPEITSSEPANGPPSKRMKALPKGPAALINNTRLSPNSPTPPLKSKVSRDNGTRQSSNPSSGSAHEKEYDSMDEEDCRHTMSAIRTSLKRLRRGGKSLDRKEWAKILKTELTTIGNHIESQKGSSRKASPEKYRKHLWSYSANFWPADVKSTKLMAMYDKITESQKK

Consider `CCOC(=O)N1CCC(C(=O)c2cc(F)ccc2F)CC1`, for which the Percent Effect was -3.27% in assay [1]; -2.63% in [2]; 4.38% in assay [3]; -6.37% in assay [4]; -1.69% with Trypanosoma cruzi; 4.98% in assay [5]. The Percent Effect was -3.34% in [6]; 10.2% in the assay filed under Homo sapiens; -1.47% in assay [7]; -4.88% in [8]; -0.881% in assay [9].
Consider `CCOC(=O)c1sc(NC(=O)CN(C)S(C)(=O)=O)c(C#N)c1C`, for which the Percent Effect in assay [1] is -1.3%; in assay [2], 10.4%; in assay [3], 11.5%; in assay [4], -2.4%; with Trypanosoma cruzi, -1.87%; in assay [5], 4.52%. The Percent Effect was 9.4% in assay [6]; 21.1% in the assay listed under Homo sapiens; 3.17% in [7]; 14.1% in assay [8]; -8.72% in assay [9].
On to `CN(CCO)Cc1nnc(C2CCN(C(=O)C(C)(C)C)CC2)n1C`, for which the Percent Effect in [1] is -2.6%; in assay [2], 5.33%; in assay [3], 1.76%; in assay [4], -1.99%; in the assay on Trypanosoma cruzi, -7.69%; in assay [5] it was 6.25%. Besides, the Percent Effect was 16.6% in assay [6]; 2.97% in the assay listed under Homo sapiens; 0.546% in [7]; 3.7% in assay [8]; -6% in assay [9].
On to `Cc1nc(C)n(CC2CCCCN2CCC(=O)Nc2cc(C)on2)n1` (stereo unspecified), for which the Percent Effect in assay [1] is -3.16%; in assay [2], 6.33%; in assay [3], 3.99%; in assay [4], 1.14%; with Trypanosoma cruzi it was -1.13%; in [5], -0.645%. Besides, the Percent Effect is 11% in assay [6]; 5.13% in the assay filed under Homo sapiens; -7.29% in assay [7]; 12.7% in assay [8]; -9.87% in assay [9].
For the compound `Cc1cccc2c1cnn2CCC(=O)NCC(=O)N(C)C`, the Percent Effect is -1.87% in assay [1]; 1.33% in assay [2]; 12.2% in assay [3]; 7.1% in assay [4]; -6.68% with Trypanosoma cruzi; -10% in assay [5]. Moreover, the Percent Effect is 14.2% in assay [6]; 3.37% in the assay listed under Homo sapiens; 4.23% in assay [7]; 7.69% in assay [8]; -10.3% in [9].
In the case of `Cc1nc(C2CCCN2CCCNS(C)(=O)=O)no1` (stereo unspecified), the Percent Effect was -3.7% in assay [1]; 15.8% in [2]; -4.74% in assay [3]; 1.41% in assay [4]; 7.14% in the assay on Trypanosoma cruzi; 4.98% in assay [5]. The Percent Effect in assay [6] was 20.4%; in the assay listed under Homo sapiens it was -7.41%; in assay [7], 4.41%; in [8] it was 19.5%; in [9], -5.18%.
On to `O=C1CC(c2cccs2)c2cnn(C3CCCC3)c2N1` (stereo unspecified), for which the Percent Effect is -5.95% in assay [1]; -5.33% in assay [2]; 6.01% in [3]; -6.09% in assay [4]; -6.13% in the assay on Trypanosoma cruzi; -4.69% in assay [5]. In addition, the Percent Effect in assay [6] is 6.97%; in the assay filed under Homo sapiens it was 10.9%; in [7] it was -2.73%; in assay [8], -6.17%; in assay [9], 1.62%.
Turning to `O=C(NCCCn1cncn1)NCC(c1ccco1)N1CCCCC1` (stereo unspecified), the Percent Effect is 1.3% in assay [1]; 10.4% in [2]; 2.22% in assay [3]; -12.8% in [4]; -5.39% with Trypanosoma cruzi; 5.26% in [5]. Moreover, the Percent Effect in assay [6] is 17.2%; in the assay filed under Homo sapiens, 12.4%; in [7] it was 4.76%; in assay [8] it was 18.8%; in assay [9], -13.7%.
Regarding `OC1(Cn2ccc3ncccc32)CCN(Cc2ccccn2)CC1`, the Percent Effect is -3.91% in [1]; 6.76% in assay [2]; 8.71% in assay [3]; -8.37% in [4]; -10.3% in the assay on Trypanosoma cruzi; -5.34% in [5]. The Percent Effect is 13.7% in [6]; 34.1% in the assay filed under Homo sapiens; -3.23% in assay [7]; -9.09% in assay [8]; -14.5% in assay [9].
As to `COc1cc(N2C[C@H]3OCC[C@H]3[C@H](C(=O)NC3CC3)C2)ncn1`, the Percent Effect is -2.33% in [1]; 5.48% in assay [2]; -1.57% in [3]; 8.48% in [4]; 2.18% in the assay with Trypanosoma cruzi; 0.399% in assay [5]. In addition, the Percent Effect in assay [6] is 6.93%; in the assay filed under Homo sapiens, 0.456%; in assay [7], 9.38%; in [8], 6.17%; in assay [9], -1.62%.
Take `CS(=O)(=O)N1CCCCCC1C1CCN(c2ncccn2)CC1` (stereo unspecified): the Percent Effect in assay [1] was -4.78%; in assay [2], 2.63%; in assay [3] it was 2.07%; in assay [4], 1.83%; in the assay on Trypanosoma cruzi, -4.13%; in assay [5], -1.92%. In addition, the Percent Effect in [6] stood at 2.17%; in the assay listed under Homo sapiens it was 24.7%; in [7] it was 1.47%; in assay [8] it was 7.32%; in [9], 0.0825%.
